A selection: hits, their analogues and other compounds. The true share with any hit is near 9.4%.
Rab9 promoter act = activates the Rab9 promoter. Huh7 Rab9 promoter-luciferase reporter, luminescence, 24 h. AID 485297. Potency, µM (titrated, usually from 9.22 µM), actives largely listed as activators. actives 2.8% (n = 320,000); also: nearly all actives have a fitted effect of over 60% in size
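Quantitative HTS format; Huh7 Rab9-luciferase reporter cells (1500/well) receive compound 2 h post-plating, incubate 24 h at 37 °C, then get luciferase reagent for 10 min before luminescence reading.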
ELG1 genotox = induces genotoxicity in HEK293T cells with luciferase-tagged ELG1 | HEK293T ELG1-luciferase reporter, luminescence, 16 h | Potency, µM (series often up to 46 µM), most hits filed as activators | actives 1.3% (n = 330,000) | AID 504466; also: nearly all actives have a fitted effect of over 60% in size
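Step 1: seed 2,000 HEK293T ELG1-luciferase cells per well. Step 2: add compound or DMSO, incubate 16 hr at 37 °C. Step 3: ONE-Glo, 30 min at room temperature, read luminescence.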
SMN2 splice enh = increases expression of the SMN2 splice variant. HEK293 SMN2-luciferase splicing reporter, luminescence, 30-36 h. Potency, µM (top dose mostly 46.1 µM), most hits filed as activators. actives 2.8% (n = 210,000). AID 1458; also: nearly all actives have a fitted effect of over 55% in size
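HEK293 cells carry an SMN2 […]–luciferase reporter in which exon 7 inclusion puts luciferase in frame. Cells were plated 10-12 h before compound addition, then incubated 30-36 h at 37C. ONE-Glo luminescence was read; sodium butyrate at 4.5 mM final served as control.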
NPC1 promoter act = NPC1 promoter activation; Huh7 NPC1 promoter luciferase reporter, 24 h; Potency, µM (series often up to 9.22 µM), most hits filed as activators; actives 2.4% (n = 320,000); AID 485313; also: nearly all actives have a fitted effect of over 60% in size
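NPC1 promoter–luciferase Huh7 cells; 24 h compound; luminescence.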
FLuc modulator = counter-screen for miR-21 project: firefly luciferase inhibitors or activators. purified FLuc, Km substrates, luminescence inhibition. Potency, µM (titrated, usually from 57.5 µM), hits mostly inhibitors. actives 6.9% (n = 360,000); also: nearly all actives have a fitted effect of over 55% in size
Target sequence (P08659 whole entry, looked up): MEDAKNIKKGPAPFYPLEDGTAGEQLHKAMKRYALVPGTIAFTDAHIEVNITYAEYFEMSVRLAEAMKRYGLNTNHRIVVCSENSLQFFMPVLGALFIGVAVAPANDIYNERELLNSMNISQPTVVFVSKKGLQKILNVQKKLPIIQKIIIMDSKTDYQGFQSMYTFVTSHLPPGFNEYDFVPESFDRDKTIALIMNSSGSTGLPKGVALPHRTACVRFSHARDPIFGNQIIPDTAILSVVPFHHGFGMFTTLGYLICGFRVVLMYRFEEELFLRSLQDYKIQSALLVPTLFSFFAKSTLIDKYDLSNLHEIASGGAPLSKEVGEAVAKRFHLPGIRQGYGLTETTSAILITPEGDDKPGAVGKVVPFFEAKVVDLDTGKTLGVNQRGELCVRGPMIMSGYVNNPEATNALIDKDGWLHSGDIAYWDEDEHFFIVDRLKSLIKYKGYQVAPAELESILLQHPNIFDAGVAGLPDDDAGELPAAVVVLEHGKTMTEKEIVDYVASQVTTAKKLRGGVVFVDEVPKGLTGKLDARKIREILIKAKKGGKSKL
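Biochemical qHTS of compounds, final roughly 60 µM downward over six points, against 10 nM purified firefly luciferase using Km concentrations of substrates (10 uM D-luciferin, 10 uM ATP) in Tris acetate pH 7.5 buffer; luminescence output.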
ELG1 repair inh = ELG1-dependent DNA repair inhibition; HEK293T ELG1-luciferase reporter, luminescence, 16 h; DNA damage induced by 5-fluorouridine; Potency, µM (titrated, usually from 46.1 µM), usual class: inhibitors; actives 2.3% (n = 330,000); AID 504467; also: nearly all actives have a fitted effect of over 55% in size
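Quantitative HTS, concentration-response format. 2,000 cells/well co-treated with 5-fluorouridine and compound, 16 hr in 5% CO2 at 37 °C; ONE-Glo luminescence read after 30 min.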
A number is an active result; – = inactive; ? = inconclusive; · = no result given; [ ] = remark or other dose. Calls follow the shape of the dose curve; as a rule, active = well fitted curve in the direction sought with a large enough effect; inconclusive = small, poorly fitted or top-dose-only effect, or another doubt; inactive = no such curve, though single readings can be large; an effect the other way counts as inactive or inconclusive.

SMILES | Rab9 promoter act | ELG1 genotox | SMN2 splice enh | NPC1 promoter act | FLuc modulator | ELG1 repair inh
Cc1ccccc1/C=c1\s/c(=C\C(=O)C(C)(C)C)[nH]c1=O | – | – | – | – | 17µM | ?
CC1CN(C(=O)Nc2ccc3snnc3c2)c2ccccc21 (stereo not drawn) | – | ? | ? | – | 19µM | ?
Cc1c(Cl)cccc1-c1ccc(C(=O)N2CCN(c3ccc([N+](=O)[O-])cc3)CC2)o1 | – | – | – | – | – | 16.4µM
COc1cc(-c2cc(C(=O)Nc3c(Cl)cc(Cl)cc3Cl)c3ccccc3n2)cc(OC)c1OC | – | – | – | – | – | 5.2µM
O=C(O)CNC(=O)c1ccc([N+](=O)[O-])cc1 | · | · | – | · | · | ·
Cc1ccc(-c2cc(-c3coc4ccc(Cl)cc4c3=O)c3c(n2)-c2ccccc2OC3)cc1 | · | · | – | · | – | ·
COc1cc(/C=C2\CC/C(=C\c3ccc(OCCO)c(OC)c3)C2=O)ccc1OCCO | – | – | – | – | – | ?
COc1ccc(CN(C)C(=O)/C=C/c2ccc(S(=O)(=O)N3CCOCC3)cc2)cc1F | – | – | · | – | – | 23.1µM
CCCCCCOC(=O)C1(O)CC2OC1(C)n1c3ccccc3c3c4c(c5c6ccccc6n2c5c31)C(=O)NC4 (stereo not drawn) | · | · | – | · | · | ·
Cc1ccnc(NC(=O)c2ccc(Br)s2)c1 | 1.6µM | ? | · | 1.1µM | 2.7µM | ?
CC(C)(C)[C@H]1COC(=O)[C@@H](Cc2ccc(F)cc2)CC/C=C/C[C@@H](CC(=O)N[C@@H](CO)Cc2ccccc2)C(=O)N1 | · | – | · | · | · | 26µM
CCC(=O)N1CCc2cc(S(=O)(=O)CCC(=O)Nc3ccc(OC(F)(F)F)cc3)ccc21 | · | · | – | · | – | ·
COc1ccc(CNC(=O)CSc2nnc(C)c3c(C)n(-c4ccccc4)nc23)c(OC)c1 | · | · | · | · | – | ·
COc1cc(C2C=C(C(=O)O)Nc3ncnn32)ccc1O (stereo not drawn) | · | · | – | · | – | ·
CCN(CC)C(=O)Oc1ccc2c(=O)c(-c3ccccc3)coc2c1 | 3.5µM | ? | ? | 1.6µM | 6µM | ?
CCOC(=O)N1N=C(CC)CC1(O)C(F)(F)F (stereo not drawn) | – | – | – | – | – | –
CCCc1nc2ccc(NC(C)=O)cc2c(=O)n1Cc1cccc(Cl)c1 | – | – | · | – | – | ?
CCN(CC)S(=O)(=O)c1ccc(Cl)c(NC(=O)COC(=O)c2cccn2C)c1 | – | – | – | – | – | 15µM
COc1ccc(NC(=O)COc2ccccc2C)cc1S(=O)(=O)N1CCCCC1 | – | – | · | – | – | ?
CCN1CCN(Cc2ccc(NC(=O)c3cc(NC(=O)c4cnn(-c5ccccc5)c4N)cc(OC)c3)cc2C(F)(F)F)CC1 | – | – | · | – | 16.9µM | –
CCOC(=O)c1ccc(NC(=O)C(CC)Sc2nc3ncccc3[nH]2)cc1 (stereo not drawn) | · | · | · | · | – | ·
O=C(CCCN1C(=O)/C(=C/c2ccccc2Cl)SC1=S)Nc1cccnc1 | – | – | · | – | 13.5µM | ?
CCOc1ccc(S(=O)(=O)c2cn(Cc3ccccc3C)c3ccc(OC)cc3c2=O)cc1 | · | · | – | · | – | ·
Cc1cccc(NC(=O)CCN2CCN(c3ccccc3F)CC2)c1 | · | · | – | · | – | ·
NC(=O)c1cccnc1Nc1cccc([N+](=O)[O-])c1 | 1.78µM | ? | · | 3.98µM | 15.1µM | ?
SMILES | Rab9 promoter act | ELG1 genotox | SMN2 splice enh | NPC1 promoter act | FLuc modulator | ELG1 repair inh
CCc1ccc(NC(=O)C2C3C=CC(C4CC34)C2C(=O)O)cc1 (stereo not drawn) | – | – | ? | – | 2.1µM | ?
O=C1c2ccccc2C(=O)N1c1cccc(-c2csc(Nc3ccc4c(c3)OCO4)n2)c1 | – | – | ? | – | 2.1µM | ?
CC(C)(C)c1ccc(OCC(=O)N/N=C/c2ccsc2)cc1 | – | – | · | – | 10.7µM | –
CC(C)c1ccc(OCc2ccc(C(=O)O)o2)cc1 | ? | ? | · | ? | 0.43µM | ?
COC(=O)c1sccc1NC(=O)/C=C/c1ccc(Cl)cc1 | ? | ? | ? | – | ? | ?
Cc1ccc(-n2ncc3c(NC4CCCCC4)ncnc32)cc1 | · | · | · | · | 0.43µM | ·
CCN(Cc1ccccc1)C(=O)c1cc2ccc3cccnc3c2[nH]1 | · | · | · | · | 9.5µM | ·
CCN(CC)S(=O)(=O)c1cc(C(=O)Nc2cc(C)[nH]n2)ccc1Cl | 2.5µM | ? | · | 2.2µM | 8.5µM | ?
CCOc1cc(/C=C2\SC(=S)N(C(C(=O)O)c3ccccc3)C2=O)ccc1O (stereo not drawn) | – | – | · | – | ? | –
COc1cc(Cl)c(NS(=O)(=O)c2ccc(-c3cnc(C4CC4)o3)cc2)c(OC)c1 | · | · | · | · | – | ·
COc1ccc2[nH]c3c(=O)n(Cc4ccc(C(=O)N5CCCCCC5)cc4)c(=S)[nH]c3c2c1 | – | – | – | – | – | ?
COc1cc(-c2cc(C(=O)OCC(=O)NC3CC3)c3ccccc3n2)cc(OC)c1OC | · | – | · | · | · | 12µM
C=C(CC(=O)O)C(=O)O (tested in a mixture with another compound) | · | · | –[9.22 µM] | · | · | ·
Clc1ccc2nc(-c3ccccc3)cn2c1 | 0.4µM | 0.92µM | · | 0.4µM | 0.48µM | ?
Cc1cc(C2=NNC(=NC3CC3)SC2)c(C)n1-c1ccccc1F | – | – | – | – | 0.21µM | ?
CN1CCN(c2ccc(S(=O)(=O)N3CCOCC3)cc2NC(=O)CC(C)(C)C)CC1 | – | – | · | – | – | –
O=C(Nc1ccc2nc(C3CC3)n(Cc3ccc(F)cc3)c(=O)c2c1)c1ccco1 | – | – | ? | – | – | ?
CCc1ccc(NC(=O)c2sc3ncnc(N(C)C4CCCCC4)c3c2C)cc1 | · | · | · | · | – | ·
O=C(Nc1ccc(N2CCOCC2)cc1N1CCOCC1)c1cccs1 | – | – | – | – | – | –
COc1ccc(-n2c(-c3ccc(Br)cc3)n[nH]c2=S)cc1 | – | – | · | – | – | –
CC(=O)Nc1ccc(Nc2nnc(-c3ccc(C)c(S(N)(=O)=O)c3)c3ccccc23)cc1 | –[1.84 µM] | – | – | – | – | –
CC(C)C(=O)Nc1cccc(-c2nc3ccccc3c(=O)o2)c1 | – | – | – | – | ? | –
COc1ccc(/C=N/Nc2cc(N(C)C)nc(N(C)C)n2)cc1 | – | – | – | – | 15µM | ?
COc1ccccc1/C=C/C=N/n1c(-c2ccc(F)cc2)n[nH]c1=S | – | – | · | – | ? | –
Cc1c(C(=O)NCc2ccco2)oc2ccc(Br)cc12 | – | – | · | – | ? | ?
O=C(N/N=C/c1cccc2ccccc12)c1cc(C2CC2)[nH]n1 | – | – | · | – | 11µM | –
O=C(NCc1ccccc1Cl)C(=O)NCC(c1ccco1)S(=O)(=O)c1cccs1 (stereo not drawn) | · | · | · | · | – | ·
Cc1ccc2c(CC(=O)Nc3cc(C(F)(F)F)ccc3Cl)coc2c1C | · | · | – | · | – | ·
NC(=O)C1CCN(C(=O)c2cc(-c3ccc(Cl)cc3)nc3ccccc23)CC1 | · | – | · | · | · | ?
